# From PubChem BioAssay
# The source made the active and inactive calls.
# Experiments:
# [1] = test system: Human papillomavirus type 1a protein E7 (residues 44-93); assay: small molecules binding HPV E7 44-93 – biochemical, small-molecule microarray, residues 44-93, 635 nm fluorescence, primary screen (AID 1108); conditions: fluorescence 635 nm, higher = more signal;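 note: E7 fragment applied at 1 µg/mL in TBST for 1 h at 4 C; score combines spot fluorescence with its signal to noise ratio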
# [2] = hepatitis C replication reporter changes, two-sided – Huh7 cells, luciferase reporter, HCV replication inhibitor project, primary screen (AID 1109); conditions: Huh7 HCV replicon luciferase reporter, 48 h; higher = more signal;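 note: huh7 hepatoma cells harbouring a luciferase neomycin HCV replicon reporter; luciferase luminescence as measure of HCV replicon replication; test concentration not given here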
# [3] = target: Left-right determination factor 2 (Homo sapiens) (UniProt O00292); assay: small molecules binding LEFTY2 protein – biochemical, small-molecule microarray, 635 nm fluorescence scan, primary screen (AID 1110); conditions: higher = more signal
# Chain of Left-right determination factor 2 (Homo sapiens) (O00292 whole entry, looked up): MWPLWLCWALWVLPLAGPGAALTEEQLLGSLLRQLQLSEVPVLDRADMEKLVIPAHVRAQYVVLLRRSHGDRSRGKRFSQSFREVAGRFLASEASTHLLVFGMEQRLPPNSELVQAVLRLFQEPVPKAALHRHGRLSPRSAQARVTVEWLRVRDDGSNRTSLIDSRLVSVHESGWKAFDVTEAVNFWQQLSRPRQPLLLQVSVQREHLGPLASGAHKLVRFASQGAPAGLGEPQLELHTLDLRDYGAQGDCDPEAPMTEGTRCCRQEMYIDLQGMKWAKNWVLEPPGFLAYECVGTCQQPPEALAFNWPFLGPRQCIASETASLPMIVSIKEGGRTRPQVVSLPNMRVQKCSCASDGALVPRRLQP
# [4] = target: Calmodulin-1 (Homo sapiens) (UniProt P0DP23); assay: small molecules binding calmodulin-1 with EGTA – biochemical, small-molecule microarray, Cy5-labelled CALM1, profiling panel (AID 1111); conditions: Cy5-CALM1 binding fluorescence, higher = more signal;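 note: labelled calmodulin applied in Tris saline Tween buffer holding calcium plus EGTA and DTT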
# [5] = target: Calmodulin-1 (Homo sapiens) (UniProt P0DP23); assay: small molecules binding Ca-loaded calmodulin-1 – biochemical, small-molecule microarray, Cy5-labelled CALM1, plus calcium, artefact control for SMM control-protein annotation, profiling panel (AID 1112); conditions: Cy5-CALM1 binding fluorescence, higher = more signal;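 note: score merges spot fluorescence with signal to noise from triplicate slides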
# [6] = probe aWnt5a binding to arrayed compounds – biochemical, biotinylated probe, 635/667 nm fluorescence, primary screen (AID 1113); conditions: small-molecule microarray, higher = more signal;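 note: score merges 667 nm fluorescence intensity with signal-to-noise per printed feature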
# [7] = probe aShh binding to arrayed compounds – biochemical, biotinylated probe, 635/667 nm fluorescence, primary screen (AID 1114); conditions: small-molecule microarray, higher = more signal;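 note: probe is biotin-labelled aShh protein from a stem cell growth factor screen; measures binding of labelled protein to compounds printed on the slide; score merges feature fluorescence at 667 nm with signal-to-noise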
# [8] = probe aNog binding to arrayed compounds – biochemical, biotinylated probe, 635/667 nm fluorescence, primary screen (AID 1115); conditions: small-molecule microarray, higher = more signal;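 note: probe is biotinylated aNog protein used at 0.15 µg/mL for 1 h at 4 C; z-score combines 667 nm fluorescence of each spot with its signal to noise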
# [9] = target: Torsin-1A-interacting protein 1 (Homo sapiens) (UniProt Q5JTV8); assay: compound microarray binding of lysate hLAP1 – cell lysate, small-molecule microarray, COS7 lysate, 635/667 nm fluorescence, primary screen (AID 1116); conditions: 635 nm fluorescence, higher = more signal
# Chain of Torsin-1A-interacting protein 1 (Homo sapiens) (Q5JTV8 whole entry, looked up): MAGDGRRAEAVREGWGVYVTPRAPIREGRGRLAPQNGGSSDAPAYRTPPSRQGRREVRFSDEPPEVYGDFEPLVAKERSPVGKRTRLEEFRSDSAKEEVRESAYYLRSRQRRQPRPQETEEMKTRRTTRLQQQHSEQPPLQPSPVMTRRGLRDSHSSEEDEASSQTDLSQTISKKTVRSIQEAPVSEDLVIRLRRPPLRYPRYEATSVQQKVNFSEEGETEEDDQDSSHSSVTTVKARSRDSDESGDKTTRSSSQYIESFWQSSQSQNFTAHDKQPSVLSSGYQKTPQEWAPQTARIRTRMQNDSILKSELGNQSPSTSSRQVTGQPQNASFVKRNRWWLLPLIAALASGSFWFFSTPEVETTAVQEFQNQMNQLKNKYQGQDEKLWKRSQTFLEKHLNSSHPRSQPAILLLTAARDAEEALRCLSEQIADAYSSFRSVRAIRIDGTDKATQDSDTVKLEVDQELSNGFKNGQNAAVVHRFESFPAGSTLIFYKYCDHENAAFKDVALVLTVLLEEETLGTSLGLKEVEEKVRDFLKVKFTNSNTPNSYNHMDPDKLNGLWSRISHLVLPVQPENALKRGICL
# [10] = target: Alpha-bungarotoxin (Bungarus multicinctus) (UniProt P60615); assay: compounds binding labelled alpha-BTX control protein – biochemical, small-molecule microarray, Alexa647 label, 635/667 nm fluorescence, artefact control for SMM control protein annotation, profiling panel (AID 1117); conditions: alpha-BTX-A647 binding fluorescence, higher = more signal
# Chain of Alpha-bungarotoxin (Bungarus multicinctus) (P60615 whole entry, looked up): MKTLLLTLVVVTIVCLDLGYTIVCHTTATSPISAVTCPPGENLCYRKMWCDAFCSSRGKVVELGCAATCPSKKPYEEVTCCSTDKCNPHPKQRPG
# [11] = target: Albumin (Bos taurus) (UniProt P02769); assay: compounds binding labelled BSA control protein – biochemical, small-molecule microarray, Alexa647 label, 635/667 nm fluorescence, artefact control for SMM control protein annotation, profiling panel (AID 1118); conditions: BSA-A647 binding, fluorescence 635 nm, higher = more signal;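 note: score merges 667 nm emission intensity and signal-to-noise per printed compound spot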
# Chain of Albumin (Bos taurus) (P02769 whole entry, looked up): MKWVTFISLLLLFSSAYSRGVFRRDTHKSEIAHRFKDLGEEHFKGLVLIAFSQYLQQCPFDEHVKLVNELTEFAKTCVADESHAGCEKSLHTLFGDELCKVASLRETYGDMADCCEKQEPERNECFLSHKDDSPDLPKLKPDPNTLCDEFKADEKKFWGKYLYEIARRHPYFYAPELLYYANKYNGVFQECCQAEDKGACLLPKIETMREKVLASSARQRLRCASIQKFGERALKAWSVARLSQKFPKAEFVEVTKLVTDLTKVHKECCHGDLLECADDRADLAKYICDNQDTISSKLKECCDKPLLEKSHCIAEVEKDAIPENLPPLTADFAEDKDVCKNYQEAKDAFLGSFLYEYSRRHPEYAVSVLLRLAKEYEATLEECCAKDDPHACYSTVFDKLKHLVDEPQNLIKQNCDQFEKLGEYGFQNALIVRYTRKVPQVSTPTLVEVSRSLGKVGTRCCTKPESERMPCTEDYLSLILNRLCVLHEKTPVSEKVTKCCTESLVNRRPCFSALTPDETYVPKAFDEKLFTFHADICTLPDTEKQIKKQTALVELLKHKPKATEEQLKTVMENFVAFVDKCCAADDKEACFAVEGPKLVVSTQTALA
# [12] = probe aXIP binding to arrayed compounds – biochemical, NeuroSMM set, 635/667 nm fluorescence, primary screen (AID 1119); conditions: small-molecule microarray, higher = more signal, called active from +8 up or from −8 down;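 note: probe is the protein aXip251-270 applied at 1 µg/mL to compound-printed slides; binding of probe to printed compounds measured as 667 nm fluorescence plus signal to noise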
# [13] = probe aNOTCH3 binding on compound microarray – biochemical, small-molecule microarray, 635/667 nm fluorescence, primary screen (AID 1120); conditions: higher = more signal;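 note: probe is a biotin-tagged antibody raised against NOTCH3 rather than NOTCH3 protein; score merges spot fluorescence near 667 nm with spot signal to noise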
# [14] = probe aNOTCH2 binding on compound microarray – biochemical, small-molecule microarray, 635/667 nm fluorescence, primary screen (AID 1121); conditions: higher = more signal;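 note: score merges feature fluorescence read at 667 nm with its signal to noise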
# [15] = target: Carbonic anhydrase 2 (Homo sapiens) (UniProt P00918); assay: compounds binding carbonic anhydrase 2 – biochemical, small-molecule microarray, Alexa647-labelled CAII, profiling panel (AID 1122); conditions: CAII-A647 binding fluorescence, higher = more signal
# [16] = COS7 lysate on small-molecule microarray, probe aHis, 635 nm (AID 1123); conditions: COS7 cell lysate, fluorescence, higher = more signal;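 note: z-score combines 667nm fluorescence intensity with signal-to-noise per printed compound spot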
# [17] = probe aLAP1 signal on lysate-treated microarray – cell lysate, small-molecule microarray, COS7 lysate, primary screen (AID 1124); conditions: probe aLAP1, fluorescence, higher = more signal;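 note: lysate comes from COS7 cells expressing LAP1 and is applied at 0.3 µg/mL; score merges spot fluorescence near 667 nm with signal-to-noise over triplicate slides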
# [18] = test system: Sam68 (KHDRBS1); assay: compounds binding KHDRBS1 protein – biochemical, small-molecule microarray, 635 nm fluorescence, primary screen (AID 1125); conditions: higher = more signal;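 note: score merges 667 nm channel intensity with signal to noise over triplicate slides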
# [19] = test system: Chordin-like protein 2 (CHRDL2); assay: compounds binding chordin-like 2 – biochemical, small-molecule microarray, 635 nm fluorescence, primary screen (AID 1126); conditions: fluorescence 635 nm, higher = more signal;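 note: printed compound slides probed with Chrdl2 protein at 4 µg/mL for 1 h at 4 C; score merges 667 nm emission intensity with signal to noise over three replicate slides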
# [20] = target: Concanavalin-A (Canavalia ensiformis) (UniProt P02866); assay: compounds binding concanavalin A lectin – biochemical, small-molecule microarray, Alexa647 label, 635 nm, artefact control for SMM control protein annotation, primary screen (AID 1127); conditions: ConA-A647 binding fluorescence, higher = more signal;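 note: z combines 667 nm emission intensity with signal-to-noise across three replicate slides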
# Chain of Concanavalin-A (Canavalia ensiformis) (P02866 whole entry, looked up): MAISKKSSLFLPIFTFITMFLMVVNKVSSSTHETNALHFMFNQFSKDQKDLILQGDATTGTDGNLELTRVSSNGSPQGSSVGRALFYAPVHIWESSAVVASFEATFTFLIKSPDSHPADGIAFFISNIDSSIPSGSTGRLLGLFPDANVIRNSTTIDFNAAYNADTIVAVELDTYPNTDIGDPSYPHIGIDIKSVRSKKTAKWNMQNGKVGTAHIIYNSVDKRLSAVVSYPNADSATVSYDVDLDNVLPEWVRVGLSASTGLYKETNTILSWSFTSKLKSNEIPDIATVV
SMILES,composite z-score [1],z-score [2],composite z-score [3],composite z-score [4],composite z-score [5],composite z-score [6],composite z-score [7],composite z-score [8],composite z-score [9],composite z-score [10],composite z-score [11],composite Z-score [12],composite z-score [13],composite z-score [14],composite z-score [15],composite z-score [16],composite z-score [17],composite z-score [18],composite z-score [19],composite z-score [20]
COc1cc2c(cc1O)C(C1CC1)N(Cc1ccc([N+](=O)[O-])o1)CC2 (stereo not given),1.29,-0.498,-0.423,1.82,1.21,-0.0924,-0.291,1.73,1.04,0.42,0.959,0.676 (inactive),0.0159,-0.0826,0.717,1.42,1.03,0.835,-0.465,0.934
CN1C=C(C(=O)OCCS(C)(=O)=O)C(C(=O)OCCS(C)(=O)=O)=CC(CCCO)=CC1c1ccc(CN2CCCC2)cc1 (stereo not given),1.45,-1.36,0.595,0.693,-0.551,-0.0087,0.261,0.827,0.51,0.745,0.676,0.48 (inactive),0.405,-0.146,0.746,1.87,-0.197,1.3,0.369,0.907
Cc1ccc(S[C@]2(C(=O)NC3CC3)CC(=O)N(Cc3cc(C(F)(F)F)cc(C(F)(F)F)c3)[C@@H]2c2ccc(CO)cc2I)cc1,0.769,-1.67,-0.175,0.102,-0.213,0.472,-0.19,1.65,0.0541,0.665,0.0876,0.193 (inactive),-0.512,0.381,0.554,1.18,0.959,0.964,0.452,1.07
COc1ccc(CCNC(=O)[C@@]2(Sc3ccc(C)cc3)CC(=O)N(C(C)C)[C@@H]2c2ccc(CO)cc2)cc1,0.889,-0.887,-2.73,0.359,-0.242,-0.28,0.0121,-0.209,-1.16,-0.563,0.566,0.397 (inactive),-0.39,-0.124,0.7,0.239,0.0112,-0.346,-2.15,-0.277
CCOC(=O)C[C@H]1[C@H](OC(=O)c2ccc(-c3ccccc3)cc2)[C@@H](NC(=O)c2ccc3ccccc3c2)c2cc(OCCCO)ccc2N1C(=O)c1ccccc1,0.965,-1.09,0.564,0.128,0.116,0.163,0.0637,0.0395,0.341,0.509,0.571,1.03 (inactive),0.0351,-0.132,0.119,0.916,0.14,1.16,-0.126,0.353
Cc1ccccc1C(O)C1C=CC2C(=O)N(c3ccccc3)C(=O)C2N1Nc1ccccc1F (stereo not given),1.34,1.97,-0.0612,2.36,0.789,0.156,0.232,1.81,1.78,1.83,1.03,0.805 (inactive),0.195,0.161,0.77,3.01,-0.0703,1.23,-0.52,1.09
COCCOC(=O)N1C(=O)[C@@]2(c3cc(C#CC4=CCCCC4)ccc31)[C@H](c1ccccc1OCCO)N1[C@H](c3ccccc3)[C@H](c3ccccc3)OC(=O)[C@H]1[C@@H]2C(N)=O,1.32,-3.44,0.62,0.367,-0.416,-0.0758,-0.167,-0.512,0.383,0.161,-0.0123,-0.463 (inactive),0.0174,-0.0728,0.265,1.14,0.561,1.28,0.492,1.13
CO[C@H]1O[C@H](CO)[C@@H](OC(=O)Nc2ccccc2)[C@@H]2OC(=O)[C@H](Cc3ccccc3)C/C=C/C[C@@H](Cc3ccccc3)C(=O)O[C@@H]12,1.04,-3.45,0.587,1.68,-0.123,-0.0545,0.0639,0.696,1.07,0.269,0.548,1.96 (inactive),0.177,0.371,0.559,1.28,0.597,0.921,0.152,0.628
CCCC[C@@H]1C[C@H]1[C@@H](NC(=O)c1ccc(C(F)(F)F)cc1)c1ccc(C(=O)OC)cc1,0.733,-1.33,0.497,0.995,0.271,0.869,2.11,0.238,1.27,1.48,0.0711,0.0888 (inactive),0.0501,-0.0347,0.441,1.27,1.25,0.504,1.27,0.441
C[C@]1(C(=O)NCC(F)(F)F)c2ccccc2C(=O)N(Cc2ccc(OC(F)(F)F)cc2)[C@H]1c1ccc(CO)cc1,0.26,-1.11,-0.143,-0.0779,-0.373,-0.154,-0.0626,-0.519,-0.115,0.25,0.499,-0.568 (inactive),-0.179,-0.171,0.481,0.751,0.0891,0.185,-0.0339,0.422
O=c1cccc(-c2ccccc2C(F)(F)F)o1,-0.438,-0.445,-0.747,-0.294,0.243,0.421,0.417,1.08,-0.211,-0.678,0.747,0.3 (inactive),0.583,0.581,0.354,0.491,-0.148,-0.519,-0.223,-0.407
